Assay results from PMC4336329 (PLoS ONE, 2015).
In all, about 310,000 compounds went through this assay and about 14,000 (4.5%) showed an effect of 50% or more. Effects have a minus sign here. The entries come from a sample that favours strong results as a whole.

These compounds were tested against human ether-à-go-go-related gene (hERG) potassium channel (human, UniProt Q12809) (assay: primary screen, population patch clamp on CHO cells stably expressing hERG; higher = less effect of the substance).
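Note: peak tail current of the secondary pulse compared with the same well before compound.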

Chain of human ether-à-go-go-related gene (hERG) potassium channel (Q12809 whole entry, looked up): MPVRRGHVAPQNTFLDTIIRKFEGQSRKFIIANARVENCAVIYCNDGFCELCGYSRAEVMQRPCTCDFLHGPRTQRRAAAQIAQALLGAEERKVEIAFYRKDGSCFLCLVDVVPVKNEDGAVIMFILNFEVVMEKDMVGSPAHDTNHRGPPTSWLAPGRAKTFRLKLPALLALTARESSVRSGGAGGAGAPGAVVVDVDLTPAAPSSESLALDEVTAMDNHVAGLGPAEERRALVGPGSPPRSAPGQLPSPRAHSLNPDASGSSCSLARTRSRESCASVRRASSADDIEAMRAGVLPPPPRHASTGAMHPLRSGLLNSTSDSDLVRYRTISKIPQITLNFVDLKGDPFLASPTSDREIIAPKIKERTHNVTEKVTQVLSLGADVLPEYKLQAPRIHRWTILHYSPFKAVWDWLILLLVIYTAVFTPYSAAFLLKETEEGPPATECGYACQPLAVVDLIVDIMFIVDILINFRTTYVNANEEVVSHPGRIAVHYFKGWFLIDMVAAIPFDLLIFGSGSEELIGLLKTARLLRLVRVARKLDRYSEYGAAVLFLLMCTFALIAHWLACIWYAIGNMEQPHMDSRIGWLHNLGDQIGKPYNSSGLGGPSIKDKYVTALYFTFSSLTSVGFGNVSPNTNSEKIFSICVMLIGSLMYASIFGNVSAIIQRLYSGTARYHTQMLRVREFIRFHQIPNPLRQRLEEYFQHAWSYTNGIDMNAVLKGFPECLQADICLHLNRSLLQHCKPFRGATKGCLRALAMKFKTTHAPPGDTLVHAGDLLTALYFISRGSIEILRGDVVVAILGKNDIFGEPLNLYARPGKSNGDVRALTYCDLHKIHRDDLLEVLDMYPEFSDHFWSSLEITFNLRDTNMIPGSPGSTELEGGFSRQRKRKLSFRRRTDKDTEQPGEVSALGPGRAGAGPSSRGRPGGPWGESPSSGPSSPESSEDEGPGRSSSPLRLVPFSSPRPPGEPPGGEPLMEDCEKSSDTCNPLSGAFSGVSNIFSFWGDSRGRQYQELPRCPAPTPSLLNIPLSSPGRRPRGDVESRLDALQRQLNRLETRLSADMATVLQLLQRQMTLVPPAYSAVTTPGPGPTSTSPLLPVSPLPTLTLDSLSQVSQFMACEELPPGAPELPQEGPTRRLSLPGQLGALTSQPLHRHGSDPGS

Compound	hERG current change (%, negative = inhibition) at 10uM
Cc1ccccc1C1NC(=S)NC2=C1C(=O)CC(C)(C)C2 (centres unmarked)	18.5%
O=C(NCCS(=O)(=O)N1CCN(c2cccc(Cl)c2)CC1)c1ccco1	-73.8%
C=CCNCC(=O)NN=C(c1ccccc1)c1ccccc1	-68.5%
COc1ccc(Cl)cc1NC(=S)N(Cc1cccnc1)Cc1ccco1	-73.8%
CC(C)COc1ccc(C(=O)Nc2ccc(N3CCOCC3)cc2N2CCOCC2)cc1	1.07%
CCOc1cccc2sc(Cl)nc12	13.7%
CCOC(=O)C1(Cc2ccc(Cl)cc2)CCN(Cc2cnc(N)nc2)CC1	-74.7%
CC(/C=N/Nc1ncc(C)c(=O)[nH]1)=C\c1ccccc1	-53%
COc1cc(NC(=O)c2ccc(Br)o2)ccc1NC(=O)c1ccccc1Cl	-22.4%
CC(=O)N1CCC2(CC1)CC(=O)c1cc(OCC(=O)N3CCCC3)ccc1O2	9.03%
CN(C)CCNC(=O)Cn1ccc2cc(S(=O)(=O)N3CCCCC3)ccc21	8.47%
COc1ccc(C(=O)CSc2ccc3nnc(-c4cccnc4)n3n2)cc1	-70.3%
CC(C)NS(=O)(=O)c1ccc(CCC(=O)Nc2ccc3c(c2)OCO3)cc1	1.66%
Cc1ccccc1CNC(=O)CN(c1cccc([N+](=O)[O-])c1)S(C)(=O)=O	6.08%
CCCc1sc(N/N=C/c2ccccn2)nc1-c1ccc(Br)cc1	5.39%
COC(=O)c1ccc(CSc2nc3c(cnn3-c3ccc(F)cc3)c(=O)[nH]2)o1	13.1%
Cc1cccc(CN2CCCC(C(=O)c3ccc(C(F)(F)F)cc3)C2)n1 (centres unmarked)	-68.2%
CN(Cc1ccccn1)C(=O)C1CCC(=O)N(Cc2cccc(F)c2)C1 (centres unmarked)	6.47%
COc1ccccc1C1c2ccc3ccccc3c2Oc2ncn(CCCO)c(=N)c21 (centres unmarked)	-66.6%
CC(C)(C)n1nnnc1CN(Cc1cccnc1)Cc1ccccc1Cl	-33%
COCCCNc1nnc(Cc2ccccc2)c2ccccc12	-31.4%

Compound	hERG current change (%, negative = inhibition) at 10uM
Cc1ccc2ccc3cccc4ccc1c2c34	14%
CN(C(=O)c1cccc(NC(=O)c2ccco2)c1)c1ccccc1	13.3%
Cc1cc(C(=O)O)cc(Br)c1N	4.61%
CCn1c(N2CCN(C(=O)NC3CCCCC3)CC2)nc2ccccc21	-32.5%
CCC(c1nnnn1Cc1cccs1)N1CCN(c2nc3ccccc3s2)CC1 (centres unmarked)	-56.1%
Cc1ccccc1S(=O)(=O)Cc1ccc(C(=O)NCCCN2CCCC(C)C2)o1 (centres unmarked)	-21.1%
Cc1ccc(OCC(=O)NC2CCCC2)c(C)c1	2.93%
CC(C)(C)C(=O)CSc1nnc(-c2cccs2)n1CC1CCCO1 (centres unmarked)	-12.4%
Cc1nc(NCCCO)c(C#N)c2c1COC(C)(C)C2	-15%
CC1CCN(S(=O)(=O)c2ccccc2)CC1	-3.32%
CCCC(=O)Oc1ccc(N(C(=O)CCC)S(=O)(=O)c2cccs2)cc1	10.9%
Cc1nc2nc[nH]n2c(=O)c1CCC(C)C	4.34%
Cc1cccc(NS(=O)(=O)c2cccc(C(=O)NCc3ccccc3CN3CCOCC3)c2)c1	-26%
CC1CCCCN1Cc1c(O)ccc2c(=O)c(-c3nc4ccccc4s3)c(N)oc12 (centres unmarked)	-60.6%
COc1ccc(C2CC(c3cccs3)=NN2C(=O)COC(=O)C2CCCCC2)cc1OC (centres unmarked)	-18.1%
O=C(CNC(=O)c1ccccc1)OCc1cccc(Br)c1	-17.8%
COc1ccc(N2CCN(CC(O)COC(C)(C)C)CC2)cc1.O=C(O)C(=O)O (centres unmarked)	10.2%
CC1CCN(Cc2c(O)ccc3c(=O)c(-c4nc5ccccc5s4)c(N)oc23)CC1	-48.5%
COc1ccc(N(CC(=O)Nc2ccc(C)cn2)S(=O)(=O)c2c(C)noc2C)cc1	-24.8%
CCN(Cc1ccccc1)Cc1c(F)cccc1F	-0.224%
Cn1c(C(C#N)/C(=N\S(=O)(=O)c2cccs2)c2ccccc2)nc2ccccc21 (centres unmarked)	2.46%

Compound	hERG current change (%, negative = inhibition) at 10uM
CC[n+]1c(/C=C/N(C)c2ccccc2)n(-c2ccccc2)c2ccc(-c3nc4ccccc4s3)cc21.[I-]	-81.1%
COC(=O)N1CCN(c2ccc(OC)cc2)CC1	4.33%
COc1ccccc1CNC(=O)Cn1cccc1C(=O)c1ccccc1	8.74%
NC(=O)c1ccccc1NC(=O)Nc1ccccc1Cl	11.8%
COC(=O)c1cc(OC)c(OC)cc1NC(=O)Cc1cccs1	0.709%
COc1ccc(C(=O)CSc2nnc(NC(=O)C3CC(=O)N(c4cccc(OC)c4)C3)s2)cc1 (centres unmarked)	15.6%
CCCCNC(=O)c1ccc(CS(=O)(=O)c2ccc(C)cc2)o1	15.1%
S=C(Nc1ccccc1Cl)N(CCN1CCCCC1)Cc1ccco1	-42.3%
O=C(CSc1nnnn1-c1ccc(Cl)cc1)NNC(=O)c1ccc([N+](=O)[O-])cc1	-23.2%
O=C(O)c1cn(Cc2ccccc2)c2ccccc2c1=O	-79.3%
CN(C)CCN(C(=O)c1ccc2c(c1)OCCO2)c1nc2cc3c(cc2s1)OCO3.Cl	-41.9%
Cn1c(CN2CCCCC2)nc2cc([N+](=O)[O-])ccc21	-0.791%
O=C(CN1CCN(S(=O)(=O)c2ccccc2)CC1)Nc1cccc(C(F)(F)F)c1	-56.2%
CC(C)(C)C(=O)Nc1c2c(nn1-c1ccc(F)cc1)CSC2	13.4%
COCC1CCCN(Cc2nc(-c3ccc4c(c3)OCO4)no2)C1 (centres unmarked)	-5.71%
CCCCCN(C(=O)COC(=O)COc1c(C)cc(C)cc1C)c1c(N)n(CCCC)c(=O)[nH]c1=O	-14.4%
CSc1ccc(C(=O)C2CCCN(CCCn3cccn3)C2)cc1 (centres unmarked)	-76.8%
Cc1ccc2oc(=O)cc(CN3CCN(Cc4ccccc4)CC3)c2c1	-56.8%
O=C(CSc1nnc(-c2ccco2)n1-c1ccccc1)NCCc1ccccc1	-69.4%
COc1cccc(Nc2ncccc2C(=O)O)c1	9.1%
Cc1ccc(Cn2cc(S(=O)(=O)c3ccc(C(C)C)cc3)c(=O)c3cc4c(cc32)OCO4)cc1	-8.58%

Compound	hERG current change (%, negative = inhibition) at 10uM
COc1ccc(C)cc1S(=O)(=O)NCC(c1cccnc1)N1CCc2ccccc2C1 (centres unmarked)	-25.3%
COC(=O)c1ccc(C)c(NC(=O)CCc2ccc(OC)cc2)c1	-3.01%
C/C(=N/OC(=O)c1c(-c2c(Cl)cccc2Cl)noc1C)c1cnccn1	-1.72%
CCOc1ccc(C(=O)Nc2ccccc2N2CCN(C(=O)c3ccccc3)CC2)cc1[N+](=O)[O-]	-83.3%
COc1ccc2c(c1OC)C(=O)OC2C1c2cc3c(cc2CCN1C)OCO3 (centres unmarked)	6.25%
CCN1C(=O)N[C@@H](c2ccccc2)[C@H](C(=O)OC)[C@H]1C	-6.4%
Fc1ccccc1C1c2cccn2CCN1C(=S)Nc1cccc(Br)c1 (centres unmarked)	12.9%
CCCn1c(=O)c2c(nc(Br)n2CCC)n(C)c1=O	-1.31%
CCN(C1CCCCC1)S(=O)(=O)c1ccc(S(=O)(=O)NCc2ccncc2)cc1	-4.63%
Cn1c(SCc2nc3ccccc3[nH]2)nnc1-c1cnccn1	10.2%
O=C(O)c1cccc(S(=O)(=O)N2CCCC(c3nc4c(nnn4Cc4ccc(F)cc4)c(=O)[nH]3)C2)c1 (centres unmarked)	-15.3%
CC(=O)Nc1ccc(/C=N/N2C(=O)NC(C)(c3ccc(OC(F)F)cc3)C2=O)cc1 (centres unmarked)	-10.5%
CCCn1c(CCNC(=O)c2cccs2)nc2ccccc21	-36.1%
O=C(Nc1ccc([N+](=O)[O-])cc1)Nc1nc(-c2ccc(Cl)s2)cs1	25.7%
Cc1cc(C)c(NC(=O)CSc2ccc(-c3ccccn3)nn2)c(C)c1	17.9%
COc1cc(OC)c(C(=O)NCCCn2ccnc2)cc1OC.Cl	13%
COc1cccc(-c2nc(-c3ccccc3)no2)c1	1.72%
O=C(CSc1nc(=O)n(CCCN2CCOCC2)c2c1CCCC2)Nc1cccc(Cl)c1	-62.2%
COc1ccc(C(=O)N/N=C/c2ccc(OC(=O)c3cccc4ccccc34)c([N+](=O)[O-])c2)cc1	3.57%
CN1CCC(OC(=O)c2cccc(Cl)c2)CC1.Cl	-8.64%
